# From article PMC7819943, “Rice protein-binding microarrays: a tool to detect cis-acting elements near promoter regions in rice”
# The full ranking holds about 39,000 sequences; the median of “fluorescence intensity (a.u.)” is about 4,300, and the highest 2% start at about 39,000. This excerpt belongs to a sample that is enriched for the highest values.
# Target: T1, OsSMF1 (Oryza sativa, UniProt Q6ZLB0 1-436)
# T1 sequence: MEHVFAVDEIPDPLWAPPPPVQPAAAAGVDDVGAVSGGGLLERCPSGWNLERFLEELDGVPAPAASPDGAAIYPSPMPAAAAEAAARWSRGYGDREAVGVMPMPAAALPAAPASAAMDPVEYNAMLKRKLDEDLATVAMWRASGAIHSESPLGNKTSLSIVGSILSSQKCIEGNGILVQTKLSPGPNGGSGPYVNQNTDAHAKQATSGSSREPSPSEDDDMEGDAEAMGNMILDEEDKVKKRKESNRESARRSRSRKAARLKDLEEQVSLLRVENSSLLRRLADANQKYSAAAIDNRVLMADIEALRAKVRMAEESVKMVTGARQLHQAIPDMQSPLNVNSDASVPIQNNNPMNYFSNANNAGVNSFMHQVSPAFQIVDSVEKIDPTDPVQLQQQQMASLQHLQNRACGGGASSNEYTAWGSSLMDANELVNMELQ
# Test: protein-binding microarray (RPBM); PBS, 2% BSA, 51.3 ng/ul salmon testes DNA, 50 uM zinc acetate, 200 nM TF, 25 C, 1 h; high values mean tight binding
# Conditions: protein: recombinant; tags: N-terminal polyhistidine and DsRed monomer fusion (pET32a); chain copies: 2; label: CyDye5-dUTP incorporated in the synthesized complementary strand; 3' TTTTT single-stranded linker to array surface; dsDNA, one strand shown
# Summary of the method: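 Transcription factors were made in E. coli BL21-CodonPlus as N-terminal fusions to a polyhistidine tag and DsRed, then purified on Ni–NTA. After primer extension with Cy5-dUTP and blocking with 2% BSA, a custom Agilent array was exposed for 1 h at 25 °C to 200 nM protein in PBS, 2% BSA, salmon testes DNA and 50 µM zinc acetate. Washed arrays were scanned on an Axon 4000B, and the binding signal is per-feature fluorescence intensity in arbitrary units.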
row,Sequence,binding signal
1,CTCTCCCAGCGGTAATGGAGGGCGGTTTTGCTGACGTGGCCGGAGTCACCTAGTGCAG,58300 fluorescence intensity (a.u.)
2,ATGCAGCCACACGGATGTTGGACGTCATTGTCTATAGTGTCGGAGTCACCTAGTGCAG,4580 fluorescence intensity (a.u.)
3,TGTTCCAACCCGCTCCGTGTGCTGACGTGGCATGACATGGCGGAGTCACCTAGTGCAG,44900 fluorescence intensity (a.u.)
4,TCGCAACAACAAGAATGATGATGGCATGACGAAAATGCTACGGAGTCACCTAGTGCAG,3570 fluorescence intensity (a.u.)
5,TTAGTTCACCCATCTTGCCAATGCTGTCATCGCCACAGCTCGGAGTCACCTAGTGCAG,3310 fluorescence intensity (a.u.)
6,CCTTTCCGATTACGTGTTGGACCTTGACCCTAGGCCATATCGGAGTCACCTAGTGCAG,49700 fluorescence intensity (a.u.)
7,AGCTTACTATGATACCGATGAACACGTTATGACAACAAACCGGAGTCACCTAGTGCAG,3880 fluorescence intensity (a.u.)
8,ACACCCGTCCGTCCCGTCTCGTTCTGCGCCGTCTCGCCGGCGGAGTCACCTAGTGCAG,18700 fluorescence intensity (a.u.)
9,GACCTCGCGAACAGCCCACACGTACGTTACTGACGCCATACGGAGTCACCTAGTGCAG,4360 fluorescence intensity (a.u.)
10,ATGTTTAATCAACCTCTAAATCAATAAGATTAGTCATGTACGGAGTCACCTAGTGCAG,3950 fluorescence intensity (a.u.)
11,GGATTAATTAGTCTCAAAAGATTCGTCTCGCGGTTTCCAGCGGAGTCACCTAGTGCAG,29400 fluorescence intensity (a.u.)
12,TCTGCTGATGATCTCTCTCTCTCTCTGTTTCAAAGCTGATCGGAGTCACCTAGTGCAG,44700 fluorescence intensity (a.u.)
13,CCTTCTTAACAGTCTGTGAAGCTCTGCCATCTCACCGTCTCGGAGTCACCTAGTGCAG,3820 fluorescence intensity (a.u.)
14,GCGCCACCTATAAAACGCCCGCGCGCCCCGCGCCGCCTCCCGGAGTCACCTAGTGCAG,40300 fluorescence intensity (a.u.)
15,TAAGGCAAAAGCCAAAATTCAAATATAGTTAAAATTAAAGCGGAGTCACCTAGTGCAG,7150 fluorescence intensity (a.u.)
16,TAGTACCAAAGTATTTGTGTGTCACTATGATGTCCTGCCTCGGAGTCACCTAGTGCAG,6010 fluorescence intensity (a.u.)
17,GGTAATAGTGTCAACATATTGCATTAAGATGATTGCAGTGCGGAGTCACCTAGTGCAG,24300 fluorescence intensity (a.u.)
18,ACAGCAAACAAACGTAACACCTTAACACGTCATGCAGTTTCGGAGTCACCTAGTGCAG,15100 fluorescence intensity (a.u.)
19,AAACGATGACTGTTAAATAGGGATTAAAAGGAAAGGATGGCGGAGTCACCTAGTGCAG,41200 fluorescence intensity (a.u.)
20,CGGCATTGACCTGGTCTTTGTTCCACGTGGCGCTTAGGTGCGGAGTCACCTAGTGCAG,8840 fluorescence intensity (a.u.)
21,TCCAAAAGTTCTTGATGTGGCATGGTGGACATGAATTTGTCGGAGTCACCTAGTGCAG,5240 fluorescence intensity (a.u.)

row,Sequence,binding signal
1,ACCTCCGGCCCACGGACGCGACGCGCTTACACACATGGCCCGGAGTCACCTAGTGCAG,3580 fluorescence intensity (a.u.)
2,GGTCCCGTCAGGGAAGGACCCCACGTCCTCGGTTCCATTCCGGAGTCACCTAGTGCAG,3910 fluorescence intensity (a.u.)
3,CGTCGACCACCACCACGCTCTTGCCCCTGATGACGCCGTGCGGAGTCACCTAGTGCAG,6870 fluorescence intensity (a.u.)
4,AGCTGGTGATGAGCAGCGTCACCAATTCTTCCTGGACGCCCGGAGTCACCTAGTGCAG,4190 fluorescence intensity (a.u.)
5,GTCACATCATCATGCATTAATAAAATGCCACGTCATCATCCGGAGTCACCTAGTGCAG,50000 fluorescence intensity (a.u.)
6,GTTATCGTCATTACGTCAATACGTGTTTTCGAAAATAATTCGGAGTCACCTAGTGCAG,4860 fluorescence intensity (a.u.)
7,GAGGCCGGGGTCGGGGCGAGCGAGGCGAGAGGGGAGGAGGCGGAGTCACCTAGTGCAG,4480 fluorescence intensity (a.u.)
8,CCGAGTCAATACTGCCACGTAGCGCGCCACGTCAGCGAAACGGAGTCACCTAGTGCAG,26300 fluorescence intensity (a.u.)
9,TGGAGAGGGAACCAACAACAAACAACCAGCTGCCTCGCCGCGGAGTCACCTAGTGCAG,47200 fluorescence intensity (a.u.)
10,AAAGTAGTTTTACACGTAAATCGGGCGCTGACGTTATCAGCGGAGTCACCTAGTGCAG,5310 fluorescence intensity (a.u.)
11,GTCCCGCGCATTGGCGACGCGCGACCGGCACGGTCCCGCACGGAGTCACCTAGTGCAG,13500 fluorescence intensity (a.u.)
12,AAGCGCGCGCCTCGCCACCTCACCCGAAGAAATTCCCCACCGGAGTCACCTAGTGCAG,4140 fluorescence intensity (a.u.)
13,TTCAGCCTGTCATCGTCAATTCGTCATCAGTTCATCGCTCCGGAGTCACCTAGTGCAG,5390 fluorescence intensity (a.u.)
14,TGGATTTTGCACCGATCGCACCACGTCTCCGTCTGTTTGCCGGAGTCACCTAGTGCAG,4240 fluorescence intensity (a.u.)
15,GGGGCCACATCGTCAGTGAAACGGACGGGTATAGGGTTAGCGGAGTCACCTAGTGCAG,3270 fluorescence intensity (a.u.)
16,CTCATGATGGCTTTATCAATATCAAGATTTGATGACTCAGCGGAGTCACCTAGTGCAG,15400 fluorescence intensity (a.u.)
17,TAAATGTTCGTGTGGCATGCCACATCAGCACCACGTAGGACGGAGTCACCTAGTGCAG,21400 fluorescence intensity (a.u.)
18,GGACACCCGCTCCGCGTCGCGCGCACGCTAGAAGAACTCCCGGAGTCACCTAGTGCAG,3140 fluorescence intensity (a.u.)
19,GAAACTTTCCTACGCACAAACTTTCAACTTTTACGTCACACGGAGTCACCTAGTGCAG,3340 fluorescence intensity (a.u.)
20,TTGACAATGTGGTGCTACAGTAAATATTTGATAATGATGGCGGAGTCACCTAGTGCAG,3330 fluorescence intensity (a.u.)
21,AAACACTGAAATTTTAGCATCACGAAGTTCTCACCGAGACCGGAGTCACCTAGTGCAG,5200 fluorescence intensity (a.u.)
